Data as given in the supplement of paper PMC4206461.
Values without a mark were called inactive.

Each compound was assayed on Pseudomonas aeruginosa PA14 dppA1-A5 penta mutant + pBBR5.DppA1 (PA14_58350) (assay: respiration area under curve with compound as sole nitrogen source, 24 h (OmniLog AUC (arbitrary units)); higher = more respiration / better utilisation as nitrogen source, active = 2000 or more).
Protocol: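 Biolog Phenotype MicroArray plates PM6-PM8: each di/tripeptide is the sole nitrogen source. Tetrazolium reduction was read in the OmniLog for 24 h at 37°C and summarised as area under the respiration curve (arbitrary units). Values below 2000 count as no respiration. Strain is the SBP penta mutant complemented with DppA1 on a plasmid under its native promoter. Lys/His/Cys peptides are excluded.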

With `CSCCC(N)C(=O)NC(CCSC)C(=O)O` (stereo not drawn) (plate: PM7) as the compound, how does the “respiration area under curve” value read?
The value was 0.

For `CSCC[C@H](NC(=O)[C@@H](N)Cc1ccccc1)C(=O)O` (plate: PM8), which “respiration area under curve” value is on record?
The value was 805.

How did the “respiration area under curve” value turn out when `NC(N)=NCCC[C@H](NC(=O)[C@@H](N)Cc1c[nH]c2ccccc12)C(=O)O` (plate: PM7) was run?
The value was 12000 (active).

With `CC(C)C[C@H](NC(=O)[C@@H](C)N)C(=O)O` (plate: PM8) as the compound, how does the “respiration area under curve” value read?
Its value is 286.

`CC(C)[C@H](N)C(=O)N[C@@H](Cc1ccc(O)cc1)C(=O)O` (plate: PM7) was tested. Which “respiration area under curve” value did it give?
The value was 7120 (active).

What follows are compounds tested on Pseudomonas aeruginosa PA14 wild type in the same assay as above.
Protocol: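 Biolog Phenotype MicroArray plates PM6-PM8: each di/tripeptide is the sole nitrogen source (IF-0 medium with succinate/ferric citrate and dye mix A). Tetrazolium reduction was read in the OmniLog every 15 min for 24 h at 37°C and summarised as area under the respiration curve (arbitrary units). The paper counts values below 2000 as no respiration and above 8000 as solid respiration. Replicate datasets are averaged.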

How did the “respiration area under curve” value turn out when `C[C@H](NC(=O)[C@@H](N)CCCN=C(N)N)C(=O)O` (plate: PM6) was run?
Its value is 9790 (active).

How did the “respiration area under curve” value turn out when `CSCCC(N)C(=O)NC(CCSC)C(=O)O` (stereo not drawn) (plate: PM7) was run?
Its value is 0.

For `CC(C)[C@H](N)C(=O)N[C@H](C(=O)O)C(C)C` (plate: PM7), which “respiration area under curve” value is on record?
The value was 9240 (active).

For `CSCC[C@H](NC(=O)[C@@H](N)Cc1ccccc1)C(=O)O` (plate: PM8), which “respiration area under curve” value is on record?
The value was 1220.

With `CSCC[C@H](N)C(=O)N[C@H](C(=O)O)[C@@H](C)O` (plate: PM8) as the compound, how does the “respiration area under curve” value read?
Its value is 4350 (active).

How did the “respiration area under curve” value turn out when `CC(C)C[C@H](N)C(=O)N[C@H](C(=O)O)C(C)C` (plate: PM7) was run?
The value was 9910 (active).

How did the “respiration area under curve” value turn out when `CSCCC(NC(=O)C(N)CC(C)C)C(=O)O` (stereo not drawn) (plate: PM6) was run?
The value was 3040 (active).

Which “respiration area under curve” value does the source give for `CC[C@H](C)[C@H](N)C(=O)NCC(=O)O` (plate: PM6) here?
The value was 4940 (active).

`N[C@@H](CC(=O)O)C(=O)N[C@@H](Cc1c[nH]c2ccccc12)C(=O)O` (plate: PM6) was tested. Which “respiration area under curve” value did it give?
The value was 2310 (active).

With `NCC(=O)N1CCC[C@H]1C(=O)O` (plate: PM6) as the compound, how does the “respiration area under curve” value read?
The value was 9130 (active).

`NC(=O)C[C@H](NC(=O)[C@@H](N)CO)C(=O)O` (plate: PM8) was tested. Which “respiration area under curve” value did it give?
The value was 12500 (active).

Which “respiration area under curve” value does the source give for `O=C(O)[C@@H]1CCCN1C(=O)[C@@H]1CCCN1` (plate: PM7) here?
The value was 10500 (active).

With `NC(N)=NCCC[C@H](N)C(=O)N[C@@H](CC(=O)O)C(=O)O` (plate: PM6) as the compound, how does the “respiration area under curve” value read?
Its value is 9430 (active).

`CC[C@H](C)[C@H](N)C(=O)N[C@@H](CO)C(=O)O` (plate: PM6) was tested. Which “respiration area under curve” value did it give?
The value was 6110 (active).

With `CC(C)[C@H](N)C(=O)N[C@@H](Cc1ccccc1)C(=O)O` (plate: PM8) as the compound, how does the “respiration area under curve” value read?
The value was 6560 (active).

Which “respiration area under curve” value does the source give for `NC(N)=NCCC[C@H](N)C(=O)N[C@@H](Cc1ccc(O)cc1)C(=O)O` (plate: PM6) here?
Its value is 9840 (active).

For `NCC(=O)N[C@@H](CC(N)=O)C(=O)O` (plate: PM8), which “respiration area under curve” value is on record?
The value was 14700 (active).

Which “respiration area under curve” value does the source give for `CC[C@H](C)[C@H](NC(=O)[C@@H](N)Cc1ccc(O)cc1)C(=O)O` (plate: PM8) here?
Its value is 6790 (active).

`NCC(=O)N[C@@H](CCCN=C(N)N)C(=O)O` (plate: PM6) was tested. Which “respiration area under curve” value did it give?
The value was 8640 (active).

For `C[C@H](N)C(=O)N[C@@H](Cc1ccccc1)C(=O)O` (plate: PM6), which “respiration area under curve” value is on record?
Its value is 7710 (active).

For `NC(N)=NCCC[C@H](NC(=O)[C@@H](N)Cc1c[nH]c2ccccc12)C(=O)O` (plate: PM7), which “respiration area under curve” value is on record?
The value was 13500 (active).

`CC(C)C[C@H](N)C(=O)N[C@@H](Cc1ccccc1)C(=O)O` (plate: PM6) was tested. Which “respiration area under curve” value did it give?
The value was 6750 (active).

For `CSCC[C@H](NC(=O)[C@@H](N)CO)C(=O)O` (plate: PM7), which “respiration area under curve” value is on record?
Its value is 4420 (active).

Which “respiration area under curve” value does the source give for `CC(C)C[C@H](NC(=O)[C@@H](C)N)C(=O)O` (plate: PM8) here?
The value was 626.

With `C[C@@H](O)[C@H](N)C(=O)N[C@@H](CCC(N)=O)C(=O)O` (plate: PM8) as the compound, how does the “respiration area under curve” value read?
The value was 12100 (active).

For `CC[C@H](C)[C@H](N)C(=O)N[C@H](C(=O)O)[C@@H](C)CC` (plate: PM6), which “respiration area under curve” value is on record?
The value was 2030 (active).

For `CC(C)C[C@H](NC(=O)[C@@H](N)Cc1ccc(O)cc1)C(=O)O` (plate: PM7), which “respiration area under curve” value is on record?
The value was 7880 (active).

`CSCC[C@H](N)C(=O)N[C@@H](Cc1c[nH]c2ccccc12)C(=O)O` (plate: PM7) was tested. Which “respiration area under curve” value did it give?
The value was 3640 (active).

With `CC(C)C[C@H](NC(=O)[C@H](CC(C)C)NC(=O)[C@@H](N)CC(C)C)C(=O)O` (plate: PM8) as the compound, how does the “respiration area under curve” value read?
The value was 5700 (active).

How did the “respiration area under curve” value turn out when `CC(C)[C@H](N)C(=O)N[C@@H](Cc1ccc(O)cc1)C(=O)O` (plate: PM7) was run?
Its value is 8020 (active).

`CC(C)C[C@@H](N)C(=O)NCC(=O)O` (plate: PM8) was tested. Which “respiration area under curve” value did it give?
Its value is 0.4.

Which “respiration area under curve” value does the source give for `CSCC[C@H](N)C(=O)N[C@@H](Cc1ccccc1)C(=O)O` (plate: PM7) here?
The value was 1400.

For `NC(N)=NCCC[C@H](NC(=O)[C@@H]1CCCN1)C(=O)O` (plate: PM8), which “respiration area under curve” value is on record?
The value was 12100 (active).
